# Experimental data: the supplement of paper PMC4466140
# B1: unnamed (peptide)
# chain: VRTRRRPPPPPIPST
# B2: unnamed (peptide)
# chain: NILKRRPLKLEAPSK
# B3: unnamed (peptide)
# chain: QNTPPLPPKPKSPHL
# Biological target: AgAbp1
# Test: SPOT peptide array binding signal intensity (averaged, normalized) (arbitrary units (background-subtracted, floor 0; scale differs between SH3 domains)); higher = stronger binding of the SH3 domain to the peptide
# Procedure: (§1)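 GST-tagged SH3 domains from S. cerevisiae (Sc), A. gossypii (Ag), C. albicans (Ca) and S. pombe (Sp) were incubated at 10 ug/ml overnight at 4 C on cellulose SPOT membranes carrying 292 synthetic 15-mer peptides mined from the S. cerevisiae proteome (cysteines replaced by serines). Binding was detected with anti-GST antibody, HRP secondary and chemiluminescence, quantified with Genespotter, and reported as normalized spot intensities averaged over biological replicates.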
row,Binder,SPOT peptide array binding signal intensity
1,B1,28.5
2,B2,27.5
3,B3,29

# Biological target: AgBbc1
# Test: as above
# Procedure: as §1
row,Binder,SPOT peptide array binding signal intensity
1,B1,892
2,B2,0.25
3,B3,4.75

# Biological target: AgBem1-D1
# Test: as above
# Procedure: as §1
row,Binder,SPOT peptide array binding signal intensity
1,B1,472
2,B2,65
3,B3,≤ 0

# Biological target: AgBzz1-D1
# Test: as above
# Procedure: as §1
row,Binder,SPOT peptide array binding signal intensity
1,B1,3600
2,B2,14
3,B3,30

# Biological target: AgBzz1-D2
# Test: as above
# Procedure: as §1
row,Binder,SPOT peptide array binding signal intensity
1,B1,940
2,B2,8
3,B3,38

# Biological target: AgCyk3
# Test: as above
# Procedure: as §1
row,Binder,SPOT peptide array binding signal intensity
1,B1,2
2,B2,≤ 0
3,B3,≤ 0

# Biological target: AgFus1
# Test: as above
# Procedure: as §1
row,Binder,SPOT peptide array binding signal intensity
1,B1,30
2,B2,77
3,B3,17.5

# Biological target: AgHof1
# Test: as above
# Procedure: as §1
row,Binder,SPOT peptide array binding signal intensity
1,B1,258
2,B2,1.25
3,B3,777

# Biological target: AgHse1
# Test: as above
# Procedure: as §1
row,Binder,SPOT peptide array binding signal intensity
1,B1,29
2,B2,1740
3,B3,39.5

# Biological target: AgLsb1
# Test: as above
# Procedure: as §1
row,Binder,SPOT peptide array binding signal intensity
1,B1,91.8
2,B2,0.5
3,B3,1

# Biological target: AgLsb4
# Test: as above
# Procedure: as §1
row,Binder,SPOT peptide array binding signal intensity
1,B1,44.5
2,B2,41
3,B3,60.5

# Biological target: AgMyo5
# Test: as above
# Procedure: as §1
row,Binder,SPOT peptide array binding signal intensity
1,B1,274
2,B2,≤ 0
3,B3,≤ 0

# Biological target: AgNbp2
# Test: as above
# Procedure: as §1
row,Binder,SPOT peptide array binding signal intensity
1,B1,840
2,B2,32
3,B3,6.5

# Biological target: AgRvs167
# Test: as above
# Procedure: as §1
row,Binder,SPOT peptide array binding signal intensity
1,B1,5.5
2,B2,4.5
3,B3,1

# Biological target: AgSho1
# Test: as above
# Procedure: as §1
row,Binder,SPOT peptide array binding signal intensity
1,B1,≤ 0
2,B2,≤ 0
3,B3,54

# Biological target: AgSla1-D1-D2
# Test: as above
# Procedure: as §1
row,Binder,SPOT peptide array binding signal intensity
1,B1,20
2,B2,7
3,B3,2

# Biological target: AgSla1-D3
# Test: as above
# Procedure: as §1
row,Binder,SPOT peptide array binding signal intensity
1,B1,346
2,B2,≤ 0
3,B3,1.5

# Biological target: CaAbp1-D1
# Test: as above
# Procedure: as §1
row,Binder,SPOT peptide array binding signal intensity
1,B1,61
2,B2,478
3,B3,55

# Biological target: CaAbp1-D2
# Test: as above
# Procedure: as §1
row,Binder,SPOT peptide array binding signal intensity
1,B1,55
2,B2,96
3,B3,226

# Biological target: CaBbc1
# Test: as above
# Procedure: as §1
row,Binder,SPOT peptide array binding signal intensity
1,B1,1060
2,B2,1.25
3,B3,41.5

# Biological target: CaBem1-D1
# Test: as above
# Procedure: as §1
row,Binder,SPOT peptide array binding signal intensity
1,B1,165
2,B2,≤ 0
3,B3,≤ 0

# Biological target: CaBzz1-D1
# Test: as above
# Procedure: as §1
row,Binder,SPOT peptide array binding signal intensity
1,B1,6060
2,B2,≤ 0
3,B3,46.5

# Biological target: CaBzz1-D2
# Test: as above
# Procedure: as §1
row,Binder,SPOT peptide array binding signal intensity
1,B1,3990
2,B2,14
3,B3,48.2

# Biological target: CaCyk3
# Test: as above
# Procedure: as §1
row,Binder,SPOT peptide array binding signal intensity
1,B1,108
2,B2,8
3,B3,1

# Biological target: CaFus1
# Test: as above
# Procedure: as §1
row,Binder,SPOT peptide array binding signal intensity
1,B1,7.5
2,B2,534
3,B3,≤ 0

# Biological target: CaHof1
# Test: as above
# Procedure: as §1
row,Binder,SPOT peptide array binding signal intensity
1,B1,≤ 0
2,B2,0.25
3,B3,3

# Biological target: CaHse1
# Test: as above
# Procedure: as §1
row,Binder,SPOT peptide array binding signal intensity
1,B1,13.8
2,B2,27.5
3,B3,1110

# Biological target: CaLsb1
# Test: as above
# Procedure: as §1
row,Binder,SPOT peptide array binding signal intensity
1,B1,≤ 0
2,B2,≤ 0
3,B3,0.5

# Biological target: CaLsb4
# Test: as above
# Procedure: as §1
row,Binder,SPOT peptide array binding signal intensity
1,B1,176
2,B2,≤ 0
3,B3,521

# Biological target: CaMyo5
# Test: as above
# Procedure: as §1
row,Binder,SPOT peptide array binding signal intensity
1,B1,13
2,B2,1.5
3,B3,4

# Biological target: CaNbp2
# Test: as above
# Procedure: as §1
row,Binder,SPOT peptide array binding signal intensity
1,B1,610
2,B2,284
3,B3,≤ 0

# Biological target: CaRvs167
# Test: as above
# Procedure: as §1
row,Binder,SPOT peptide array binding signal intensity
1,B1,48.5
2,B2,31.7
3,B3,5.67

# Biological target: CaRvs167-3
# Test: as above
# Procedure: as §1
row,Binder,SPOT peptide array binding signal intensity
1,B1,2
2,B2,24
3,B3,6

# Biological target: CaSho1
# Test: as above
# Procedure: as §1
row,Binder,SPOT peptide array binding signal intensity
1,B1,25.5
2,B2,93.5
3,B3,81

# Biological target: CaSla1-D1-D2
# Test: as above
# Procedure: as §1
row,Binder,SPOT peptide array binding signal intensity
1,B1,2380
2,B2,10.5
3,B3,≤ 0

# Biological target: CaSla1-D3
# Test: as above
# Procedure: as §1
row,Binder,SPOT peptide array binding signal intensity
1,B1,296
2,B2,≤ 0
3,B3,3.5

# Biological target: ScAbp1
# Test: as above
# Procedure: as §1
row,Binder,SPOT peptide array binding signal intensity
1,B1,19
2,B2,296
3,B3,≤ 0

# Biological target: ScBbc1
# Test: as above
# Procedure: as §1
row,Binder,SPOT peptide array binding signal intensity
1,B1,358
2,B2,≤ 0
3,B3,≤ 0

# Biological target: ScBem1-D1
# Test: as above
# Procedure: as §1
row,Binder,SPOT peptide array binding signal intensity
1,B1,46
2,B2,10
3,B3,≤ 0

# Biological target: ScBzz1-D1
# Test: as above
# Procedure: as §1
row,Binder,SPOT peptide array binding signal intensity
1,B1,1430
2,B2,12
3,B3,≤ 0

# Biological target: ScBzz1-D2
# Test: as above
# Procedure: as §1
row,Binder,SPOT peptide array binding signal intensity
1,B1,210
2,B2,≤ 0
3,B3,4

# Biological target: ScCyk3
# Test: as above
# Procedure: as §1
row,Binder,SPOT peptide array binding signal intensity
1,B1,20.5
2,B2,33
3,B3,1

# Biological target: ScFus1
# Test: as above
# Procedure: as §1
row,Binder,SPOT peptide array binding signal intensity
1,B1,10
2,B2,149
3,B3,21

# Biological target: ScHof1
# Test: as above
# Procedure: as §1
row,Binder,SPOT peptide array binding signal intensity
1,B1,0.75
2,B2,≤ 0
3,B3,196

# Biological target: ScHse1
# Test: as above
# Procedure: as §1
row,Binder,SPOT peptide array binding signal intensity
1,B1,186
2,B2,2660
3,B3,≤ 0

# Biological target: ScLsb1
# Test: as above
# Procedure: as §1
row,Binder,SPOT peptide array binding signal intensity
1,B1,96.8
2,B2,2.5
3,B3,1

# Biological target: ScLsb2
# Test: as above
# Procedure: as §1
row,Binder,SPOT peptide array binding signal intensity
1,B1,144
2,B2,1
3,B3,1

# Biological target: ScLsb3
# Test: as above
# Procedure: as §1
row,Binder,SPOT peptide array binding signal intensity
1,B1,584
2,B2,76
3,B3,4390

# Biological target: ScLsb4
# Test: as above
# Procedure: as §1
row,Binder,SPOT peptide array binding signal intensity
1,B1,23.5
2,B2,2
3,B3,52

# Biological target: ScMyo3
# Test: as above
# Procedure: as §1
row,Binder,SPOT peptide array binding signal intensity
1,B1,851
2,B2,0.25
3,B3,2

# Biological target: ScMyo5
# Test: as above
# Procedure: as §1
row,Binder,SPOT peptide array binding signal intensity
1,B1,892
2,B2,≤ 0
3,B3,≤ 0

# Biological target: ScNbp2
# Test: as above
# Procedure: as §1
row,Binder,SPOT peptide array binding signal intensity
1,B1,1260
2,B2,46
3,B3,7.5

# Biological target: ScPex13
# Test: as above
# Procedure: as §1
row,Binder,SPOT peptide array binding signal intensity
1,B1,269
2,B2,≤ 0
3,B3,1360

# Biological target: ScRvs167
# Test: as above
# Procedure: as §1
row,Binder,SPOT peptide array binding signal intensity
1,B1,624
2,B2,2.5
3,B3,57.2

# Biological target: ScSho1
# Test: as above
# Procedure: as §1
row,Binder,SPOT peptide array binding signal intensity
1,B1,141
2,B2,368
3,B3,268

# Biological target: ScSla1-D1-D2
# Test: as above
# Procedure: as §1
row,Binder,SPOT peptide array binding signal intensity
1,B1,3390
2,B2,39
3,B3,≤ 0

# Biological target: ScSla1-D3
# Test: as above
# Procedure: as §1
row,Binder,SPOT peptide array binding signal intensity
1,B1,488
2,B2,≤ 0
3,B3,4.5

# Biological target: SpAbp1-D1
# Test: as above
# Procedure: as §1
row,Binder,SPOT peptide array binding signal intensity
1,B1,13.5
2,B2,64.5
3,B3,≤ 0

# Biological target: SpBbc1
# Test: as above
# Procedure: as §1
row,Binder,SPOT peptide array binding signal intensity
1,B1,77.2
2,B2,0.75
3,B3,≤ 0

# Biological target: SpBzz1-D1
# Test: as above
# Procedure: as §1
row,Binder,SPOT peptide array binding signal intensity
1,B1,2830
2,B2,64
3,B3,302

# Biological target: SpBzz1-D2
# Test: as above
# Procedure: as §1
row,Binder,SPOT peptide array binding signal intensity
1,B1,430
2,B3,2.5

# Biological target: SpCyk3
# Test: as above
# Procedure: as §1
row,Binder,SPOT peptide array binding signal intensity
1,B1,2
2,B3,≤ 0

# Biological target: SpHof1
# Test: as above
# Procedure: as §1
row,Binder,SPOT peptide array binding signal intensity
1,B1,248
2,B3,≤ 0

# Biological target: SpHof1-2
# Test: as above
# Procedure: as §1
row,Binder,SPOT peptide array binding signal intensity
1,B1,73
2,B3,11.2

# Biological target: SpHof1-3
# Test: as above
# Procedure: as §1
row,Binder,SPOT peptide array binding signal intensity
1,B1,88.2
2,B3,28.8

# Biological target: SpHse1
# Test: as above
# Procedure: as §1
row,Binder,SPOT peptide array binding signal intensity
1,B1,42.8
2,B3,16

# Biological target: SpLsb1
# Test: as above
# Procedure: as §1
row,Binder,SPOT peptide array binding signal intensity
1,B1,63.5
2,B3,956

# Biological target: SpLsb4
# Test: as above
# Procedure: as §1
row,Binder,SPOT peptide array binding signal intensity
1,B1,1370
2,B3,1280

# Biological target: SpMyo1
# Test: as above
# Procedure: as §1
row,Binder,SPOT peptide array binding signal intensity
1,B1,1460
2,B3,19.5

# Biological target: SpNbp2
# Test: as above
# Procedure: as §1
row,Binder,SPOT peptide array binding signal intensity
1,B1,≤ 0
2,B3,42

# Biological target: SpPex13
# Test: as above
# Procedure: as §1
row,Binder,SPOT peptide array binding signal intensity
1,B1,30
2,B3,0.5

# Biological target: SpRvs167
# Test: as above
# Procedure: as §1
row,Binder,SPOT peptide array binding signal intensity
1,B1,265
2,B3,1090

# Biological target: SpSla1-D1-D2
# Test: as above
# Procedure: as §1
row,Binder,SPOT peptide array binding signal intensity
1,B1,520
2,B3,≤ 0

# Biological target: SpSla1-D3
# Test: as above
# Procedure: as §1
row,Binder,SPOT peptide array binding signal intensity
1,B1,1
2,B3,3
